Rows were chosen to be rich in hits. Some 1.1% of all compounds tested hit in one or more screens of this group.
LDHA block – inhibitors of human lactate dehydrogenase A. P00338. purified LDHA, NADH/diaphorase-resazurin fluorescence; hits give low values. activity change, % (values are at about 110 or 230 µM). actives 0.15% (n = 480,000). AID 1347041; in the data active means activity change below about -30%; inconclusive means mostly about -25% to -30%;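 further: plate controls were DMSO wells for no effect and wells without enzyme for full effect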
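Resorufin fluorescence (ex540/em590), read at 0 and 20 min after diaphorase/resazurin addition, reports the NADH left after a 5 min room-temperature reaction of 2 nM human LDH5 with 0.06 mM NADH and 0.2 mM pyruvate.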
TrxR1 substrate – rat thioredoxin reductase 1 substrate activity | O89049 | purified TrxR1 substrate turnover, NADPH consumption readout | Potency, µM (doses to about 114 µM), inactives show at the highest dose activity change, negative = substrate turnover | actives 0.01% (n = 390,000) | AID 588456; further: potency means the concentration at half of the fitted maximal effect; nearly all actives have a fitted effect of over 50% in size
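Rat TrxR1, dispensed at 90 nM, was prereduced with 400 uM NADPH (final) for 5 min at ~22 deg C, then incubated with compound 15 min before 400 uM selenite. A first-read NADPH fluorescence drop versus no-compound background flagged substrates.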
PI4K2A block – blocks human PI4K2A kinase activity; Q9BTU6; purified PI4K2A, ADP-Glo luminescence, 1 h; hits give low values; activity change, negative = inhibition, % at 76.9 µM; actives 0.13% (n = 420,000); in the data active means activity change below about -50%; inconclusive means mostly about -30% to -49%;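 further: -100% = wells without enzyme as full effect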
Target sequence (Q9BTU6 whole entry, looked up): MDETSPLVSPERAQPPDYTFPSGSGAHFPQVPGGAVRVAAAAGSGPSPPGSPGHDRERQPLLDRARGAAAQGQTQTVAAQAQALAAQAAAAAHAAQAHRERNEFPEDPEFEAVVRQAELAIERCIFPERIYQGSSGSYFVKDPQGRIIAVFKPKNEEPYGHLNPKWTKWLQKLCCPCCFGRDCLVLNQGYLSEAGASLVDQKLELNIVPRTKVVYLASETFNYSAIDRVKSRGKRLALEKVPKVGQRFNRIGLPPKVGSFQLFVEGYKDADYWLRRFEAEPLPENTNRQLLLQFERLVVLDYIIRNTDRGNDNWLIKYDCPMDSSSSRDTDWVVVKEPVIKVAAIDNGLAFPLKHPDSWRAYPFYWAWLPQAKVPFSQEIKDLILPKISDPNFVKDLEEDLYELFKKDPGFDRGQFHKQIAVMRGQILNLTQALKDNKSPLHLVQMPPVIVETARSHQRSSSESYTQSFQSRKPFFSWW
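PI4K2A activity was measured by ADP-Glo luminescence: enzyme (4 ug/mL stock) and phosphatidylinositol (1.2 mM stock) in Tris pH 7.5/MgCl2/EGTA/Triton X-100 buffer were reacted with ATP (300 microM stock) for one hour at ambient temperature.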
TrxR1 inh – inhibitors of rat thioredoxin reductase 1. O89049. recombinant rTrxR1, NADPH fluorescence consumption, selenite substrate. Potency, µM (top dose mostly 114 µM), without a hit: at the top dose activity change, negative = inhibition, hits mostly inhibitors. actives 1% (n = 390,000). AID 588453; further: potency means the concentration at half of the fitted maximal effect; nearly all actives have a fitted effect of over 65% in size
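Rat TrxR1 (90 nM in the dispensed reagent) was pre-reduced with 400 uM NADPH for 5 min at room temperature, then incubated with compound for 15 min. After 400 uM selenite was added, NADPH fluorescence (Ex 340/Em 450 nm) was followed for 8 min.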
Integrin act MD – integrin-mediated muscular dystrophy alleviation activation | actives 0.064% (n = 350,000) | Potency, µM (top dose mostly 38.3 µM), inactives show top-dose activation, actives largely listed as activators | alpha7betagal myoblasts, beta-gal FDG fluorescence, 48 h;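 further: potency means the concentration at half of the fitted maximal effect; 100% = response of the positive control SU9516; nearly all actives have a fitted effect of over 60% in size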
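Alpha7betagal+/- myoblasts (passage 13) were plated 16-24 hr, then exposed to compounds (1:260 dilution of DMSO stock) for 48 hours at 37C. After MPER lysis, β-galactosidase reporter activity was read as FDG fluorescence (ex 480/em 540) after 30 minutes.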
GALK inhibitor – inhibitors of human galactokinase; Purified GALK, Kinase-Glo residual ATP luminescence; Potency, µM (series often up to 57.5 µM), inactives show top-dose activity change, negative = inhibition, actives largely listed as inhibitors; actives 0.007% (n = 270,000); AID 1868; further: potency means the concentration at half of the fitted maximal effect
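The enzyme phosphorylates galactose (100 uM) using ATP (35 uM); inhibition is detected as higher residual ATP, quantified by bioluminescence after 1 h reaction at room temperature, pH 8.0.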
Starred values were filed as active, the others as inactive; [ ] = dose if it differs, or a comment. Unless noted, the call rests on the fitted dose curve; in most records, active means well fitted curve in the direction sought with a large enough effect; inconclusive means small, poorly fitted or top-dose-only effect, or another doubt; inactive means no such curve, though single readings can be large; an effect the other way counts as inactive or inconclusive. Unless noted, on the % scale 0 is the no-effect control and ±100 the full control effect.

What do the screens show for `Cc1ccc(N2C(=O)C3C4C=CC(CNC(=S)Nc5ccc(F)cc5)(O4)C3C2=O)cc1` (stereo unspecified)?
LDHA block: -3.1; TrxR1 substrate: -12.4%; PI4K2A block: 4.8; TrxR1 inh: 15.8µM*; Integrin act MD: -9.0%; GALK inhibitor: 2.3%

What do the screens show for `CCN(CC)c1ccc(C(=C2C=CC(=[N+](CC)CC)C=C2)c2ccccc2)cc1`?
LDHA block: 14.2; TrxR1 substrate: -10.4%; PI4K2A block: -7.5; TrxR1 inh: 39.8µM*; Integrin act MD: inconclusive

Results for Cc1ccc(-c2nc3cc(NC(=O)/C=C/c4ccco4)ccc3o2)cc1 ?
LDHA block: -2.7

Results for Cc1cc(C)c2c(=O)cc(C(=O)Nc3ccccc3C)oc2c1 ?
LDHA block: -4.8

Results for CC(C)C(C(=O)O)N1C(=O)/C(=C/C=C/c2ccco2)SC1=S (stereo unspecified) ?
LDHA block: 14.8; TrxR1 substrate: inconclusive; PI4K2A block: -29.7; TrxR1 inh: 31.6µM*; Integrin act MD: -46.0%; GALK inhibitor: -6.4%

Results for C=C(CN(C)C)C(=O)c1cc(C)ccc1C ?
LDHA block: -3.0; TrxR1 substrate: 9.5%[57.1 µM]; PI4K2A block: 11.2; TrxR1 inh: 1.78µM*; Integrin act MD: -53.8%

How did CC(C)c1ccc(/C=C2\C=Cc3ccccc32)cc1 do in these assays?
LDHA block: 2.3; TrxR1 substrate: -6.4%; TrxR1 inh: inconclusive

Results for CCCCC1CCC(C(=O)Nc2ccc(OC)c3ncccc23)CC1 (stereo unspecified) ?
LDHA block: -30.1*

Results for O=C(/C=C/c1ccco1)Nc1ccc(F)cc1 ?
LDHA block: -1.3; TrxR1 substrate: 1.0%[57.1 µM]; PI4K2A block: -5.7; TrxR1 inh: inconclusive

Results for Cc1ccc(-c2ccc(C(=O)O)s2)cc1 ?
LDHA block: -13.2

Results for O=C(CSCc1nc2ccccc2s1)NC1CCCCC1 ?
LDHA block: -1.3

How did COc1ccccc1N1CCN(CCCC(=O)c2ccc(F)cc2)CC1 do in these assays?
LDHA block: -1.4; TrxR1 substrate: -1.9%; PI4K2A block: 0.4; TrxR1 inh: 1.0%; GALK inhibitor: 1.6%

How did CCOC(=O)N1CCN(c2cc(=O)n(-c3ccc(Br)cc3)c(=O)[nH]2)CC1 do in these assays?
LDHA block: -4.5; TrxR1 substrate: -1.2%[57.1 µM]; PI4K2A block: -4.1; TrxR1 inh: 17.8µM*; Integrin act MD: 5.4%; GALK inhibitor: -0.2%

Results for Cc1c(Cl)cnc(NC(=O)COC(=O)C(NC(=O)c2ccco2)C(C)C)c1Cl (stereo unspecified) ?
LDHA block: -0.5; TrxR1 substrate: 1.4%; PI4K2A block: -8.7; TrxR1 inh: 50.1µM*; Integrin act MD: -11.8%; GALK inhibitor: -0.6%

What do the screens show for `CCCCN(C(=O)Cn1ncc(Cl)c(Cl)c1=O)c1c(N)n(CC(C)C)c(=O)[nH]c1=O`?
LDHA block: -2.7; TrxR1 substrate: -11.9%; PI4K2A block: -26.1; TrxR1 inh: 56.2µM*; Integrin act MD: -38.2%; GALK inhibitor: 1.6%

Results for Oc1ccc(NCc2ccccc2OCc2ccccc2Cl)cc1 ?
LDHA block: 32.6; TrxR1 substrate: -8.8%; PI4K2A block: -28.2; TrxR1 inh: 31.6µM*

How did Oc1ccc(OCc2ccccc2)cc1 do in these assays?
PI4K2A block: -0.1

Results for CCCn1nc(C(=O)OCC(=O)N2CCCc3ccccc32)c2ccccc2c1=O ?
LDHA block: -31.2*

Results for O=C(O)CCCNc1cc(N2CCN(C(=O)c3ccco3)CC2)c2noc3c2c1C(=O)c1ccccc1-3 ?
LDHA block: 1.6; TrxR1 substrate: -0.1%; PI4K2A block: inconclusive; TrxR1 inh: -22.4%; Integrin act MD: 17.5%; GALK inhibitor: 14.3%

What do the screens show for `Cc1ccc(CNC(=O)c2ccccc2NCC(=O)N2CC(=O)Nc3ccccc32)cc1`?
LDHA block: 0.7

Results for CCn1nc(C(=O)N(Cc2ccc(OC)cc2)C(C)Cc2cccs2)c2ccccc2c1=O (stereo unspecified) ?
LDHA block: 7.9

Results for CCOC(=O)c1cc(-c2ccc(S(=O)(=O)Nc3cccc(Cl)c3C)s2)on1 ?
LDHA block: -3.2

How did Cc1ccc(OCC(=O)N2CCN(S(=O)(=O)c3ccc4c(c3)OCCO4)CC2)c(C)c1 do in these assays?
LDHA block: -1.7; TrxR1 substrate: -7.6%; PI4K2A block: 3.7; TrxR1 inh: 16.4%; Integrin act MD: 2µM*

Results for CCc1cc(=O)oc2cc(C)c(CN3CCCC(C)C3)c(O)c12 (stereo unspecified) ?
LDHA block: 5.4; TrxR1 substrate: -6.2%; PI4K2A block: -50.9*; TrxR1 inh: inconclusive; Integrin act MD: 15.0%; GALK inhibitor: -0.3%

How did Nc1c(C2CCCCC2)c(=O)on1C(=O)c1ccccc1 do in these assays?
LDHA block: -4.2; TrxR1 substrate: -0.6%; PI4K2A block: -0.9; TrxR1 inh: 44.7µM*; Integrin act MD: 19.6%

How did CCOC(=O)c1cnc2c(Cl)cccc2c1Nc1ccccc1OCC do in these assays?
LDHA block: -4.6

What do the screens show for `O=C(NCC(c1ccccc1)N1CCOCC1)c1cc(-c2cccs2)on1` (stereo unspecified)?
LDHA block: -31.6*

What do the screens show for `CCNc1nc(NCC)nc(N/N=C/c2ccc([N+](=O)[O-])o2)n1`?
LDHA block: 5.2; TrxR1 substrate: -17.2%; PI4K2A block: 4.5; TrxR1 inh: 44.7µM*; Integrin act MD: 0.0%; GALK inhibitor: -0.5%

Results for CCN1c2ccccc2NC2N=C(OC)C(c3ccccc3)C21 (stereo unspecified) ?
LDHA block: 16.8; TrxR1 substrate: 2.8%; PI4K2A block: 5.6; TrxR1 inh: 20µM*; Integrin act MD: -50.0%; GALK inhibitor: 0.1%

Screening results (PubChem BioAssay)
